# PubChem BioAssay (Tox21)
# A number with no mark means an inactive call. Records with an inconclusive call do not appear. A call without a number means that no potency is given here. Calls of active or inactive are those of the source. Unless noted, calls follow the shape of the dose curve; as a rule, active = well fitted curve in the direction sought with a large enough effect in the repeat runs; inconclusive = weak or mixed curves; inactive = no such curve, though single readings can be large; an effect the other way counts as inactive or inconclusive.
# Legend:
# [1] = qHTS assay to identify small molecule agonists of the RXR signaling pathway - cell viability counter screen (AID 1159529); also: nearly all actives have a fitted effect of over 50% in size
# Outline: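 Compounds dissolved in DMSO were pinned onto HEK 293T cells carrying a beta-lactamase reporter under RXR-alpha control and incubated 16 hr. Cytotoxicity was then quantified by CellTiter-Glo luminescence.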
# [2] = qHTS assay to identify small molecule antagonists of the retinoid acid receptor (RAR) signaling pathway - cell viability counter screen (AID 1159551); also: nearly all actives have a fitted effect of over 35% in size
# Outline: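 C3RL4 RARE-luciferase line; cpds + retinol 1 uM final, 6 h, 37 C/5% CO2; CellTiter-Glo ATP luminescence, 30 min RT.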
# [3] = qHTS assay to identify small molecule antagonists of the retinoic acid receptor (RAR) signaling pathway (AID 1159552; also: nearly all actives have a fitted effect of over 50% in size)
# Outline: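 Test chemicals and DMSO controls were pin-transferred onto C3RL4 cells a day after seeding; retinol (1 uM final) followed at once. Luminescent reporter output was quantified after 6 hr of co-incubation and 30 min with detection reagent.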
# [4] = qHTS assay to identify small molecule antagonists of the estrogen related receptor (ERR) signaling pathway from Tox21 library - cell viability counter screen (AID 1224834); also: nearly all actives have a fitted effect of over 30% in size
# Outline: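 Multiplexed viability counter screen in ERR cells: 17.5 h compound exposure at 37 C, CellTiter-Fluor added, 30 min at 37 C/5% CO2, fluorescence read.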
# [5] = target: Luciferin 4-monooxygenase (Photinus pyralis) (UniProt P08659); experiment: qHTS assay to identify small molecule inhibitors of firefly luciferase (AID 1224835); also: nearly all actives have a fitted effect of over 25% in size
# Luciferin 4-monooxygenase (Photinus pyralis), sequence (P08659 whole entry, looked up): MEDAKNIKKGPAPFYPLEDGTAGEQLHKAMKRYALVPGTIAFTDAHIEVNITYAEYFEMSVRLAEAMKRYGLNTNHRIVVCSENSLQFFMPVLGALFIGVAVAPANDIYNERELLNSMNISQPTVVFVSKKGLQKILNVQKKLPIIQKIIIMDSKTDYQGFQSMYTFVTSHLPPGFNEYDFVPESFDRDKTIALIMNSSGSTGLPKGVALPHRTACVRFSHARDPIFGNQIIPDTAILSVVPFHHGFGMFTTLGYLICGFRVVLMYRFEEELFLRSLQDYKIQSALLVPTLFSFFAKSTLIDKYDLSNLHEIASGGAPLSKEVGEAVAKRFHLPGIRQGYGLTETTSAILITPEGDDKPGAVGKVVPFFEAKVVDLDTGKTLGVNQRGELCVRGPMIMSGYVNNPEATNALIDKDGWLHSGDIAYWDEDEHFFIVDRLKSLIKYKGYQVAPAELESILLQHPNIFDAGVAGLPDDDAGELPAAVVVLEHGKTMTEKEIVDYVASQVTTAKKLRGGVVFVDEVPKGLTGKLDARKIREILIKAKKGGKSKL
# Outline: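 Inhibition of purified Photinus luciferase is measured by luminescence. Substrate levels (D-luciferin, ATP) sit at their KM values. Each compound is tested in a concentration series.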
# [6] = qHTS assay to identify small molecule agonists of the constitutive androstane receptor (CAR) signaling pathway - cell viability counter screen (AID 1224836); also: nearly all actives have a fitted effect of over 45% in size
# Outline: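 23 h treatment, 37 C, 5% CO2. Cell line: HepG2 stably expressing hCAR with a CYP2B6-2.2kb construct. Co-treatment: PK11195, 0.75 uM final. Read-out: CellTiter-Fluor fluorescence intensity.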
# [7] = qHTS assay to identify small molecule antagonists of the constitutive androstane receptor (CAR) signaling pathway - cell viability counter screen (AID 1224837); also: nearly all actives have a fitted effect of over 45% in size
# Outline: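 Read-out: CellTiter-Fluor fluorescence after 23 hr at 37 C/5% CO2. Cells: HepG2 double-stable for hCAR and CYP2B6-2.2kb. Compounds tested at 15 concentrations in the presence of CITCO, final concentration 50 nM.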
# [8] = qHTS assay to identify small molecule antagonists of the estrogen related receptor signaling pathway with the pleiotropic PPARgamma coactivator (PGC) from Tox21 10K library - cell viability counter screen (AID 1224840; active = well fitted cell-killing curve with a large enough effect in the repeat runs, not every such curve was filed as active; also: nearly all actives have a fitted effect of over 40% in size)
# Outline: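 Fluorescence read-out of CellTiter-Fluor viability reagent, added after cells had been exposed to compound in DMSO for 17.5 h at 37 C; 30 min development at 37 C/5% CO2. Cells: PGC/ERR line, 2,000/well.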
# [9] = target: Thyrotropin receptor (Homo sapiens) (UniProt P16473); experiment: qHTS assay to identify small molecule agonists of the thyroid stimulating hormone receptor (TSHR) signaling pathway (AID 1224843; calls by dose curve; also: nearly all actives have a fitted effect of over 45% in size; also: potency is read from the fitted curve at half-maximal effect)
# Thyrotropin receptor (Homo sapiens), sequence (P16473 whole entry, looked up): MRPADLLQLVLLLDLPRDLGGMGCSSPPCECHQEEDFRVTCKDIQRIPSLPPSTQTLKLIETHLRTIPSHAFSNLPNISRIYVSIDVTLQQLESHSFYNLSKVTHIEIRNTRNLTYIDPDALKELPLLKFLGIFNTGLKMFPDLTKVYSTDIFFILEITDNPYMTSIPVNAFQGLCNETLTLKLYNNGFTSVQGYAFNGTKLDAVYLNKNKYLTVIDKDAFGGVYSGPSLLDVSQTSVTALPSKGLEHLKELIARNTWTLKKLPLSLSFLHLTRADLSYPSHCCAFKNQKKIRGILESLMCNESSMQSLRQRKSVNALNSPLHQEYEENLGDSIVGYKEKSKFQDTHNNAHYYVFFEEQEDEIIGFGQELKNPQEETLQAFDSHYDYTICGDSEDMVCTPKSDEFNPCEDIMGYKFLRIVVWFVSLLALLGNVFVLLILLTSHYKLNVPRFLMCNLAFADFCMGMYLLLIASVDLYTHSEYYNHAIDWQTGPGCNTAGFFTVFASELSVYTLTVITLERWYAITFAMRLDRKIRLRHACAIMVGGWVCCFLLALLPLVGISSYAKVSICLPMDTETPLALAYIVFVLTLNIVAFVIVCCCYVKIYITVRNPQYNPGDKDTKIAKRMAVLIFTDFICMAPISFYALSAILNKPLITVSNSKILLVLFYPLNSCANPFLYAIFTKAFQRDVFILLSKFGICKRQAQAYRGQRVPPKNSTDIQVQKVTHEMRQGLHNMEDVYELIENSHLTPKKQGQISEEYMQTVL
# Outline: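 Agonist activity read as cAMP rise via d2/cryptate HTRF competition, 1 h room-temperature detection, in HEK293 cells expressing TSHR. Fifteen-point titrations, each run in triplicate, with a 30 min room-temperature incubation beforehand.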
# [10] = qHTS assay to identify small molecule agonists of the hypoxia (HIF-1) signaling pathway - cell viability counter screen (AID 1224844; calls by dose curve; also: nearly all actives have a fitted effect of over 50% in size)
# Outline: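 CellTiter-Glo luminescence read-out, 30 min RT, taken in the same wells as the beta-lactamase HRE reporter assay; HRE-bla ME-180 cells, 0.5% dialyzed FBS, 17 hr compound treatment at 37C, 5% CO2.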
# [11] = qHTS assay to identify small molecule agonists of the hypoxia (HIF-1) signaling pathway (AID 1224846; active = well fitted activation curve with a large enough effect in the signal ratio in the repeat runs, not every such curve was filed as active; the % refers to the signal ratio)
# Outline: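 Beta-lactamase FRET read-out (CCF4-AM substrate) from ME-180 cells carrying an HRE-driven bla reporter, after 17 hrs compound exposure at 37C/5% CO2. Cells were seeded at 2,000 per well in 0.5% dialyzed FBS medium and preincubated 5 hrs.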
# [12] = qHTS assay to identify small molecule agonists of H2AX - cell viability counter screen (AID 1224847; calls by dose curve; also: top concentration of the series differs between compounds; nearly all actives have a fitted effect of over 30% in size)
# Outline: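 Compounds tested at 15 concentrations were incubated 3 hr at 37C with wild-type CHO-K1 cells; cellular ATP-based luminescence (CellTiter-Glo) indicated viability.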
# [13] = target: Nuclear receptor subfamily 1 group I member 3 (Homo sapiens) (UniProt Q14994); experiment: qHTS assay to identify small molecule antagonists of the constitutive androstane receptor (CAR) signaling pathway (AID 1224838);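 also: HepG2 cells stably expressing hCAR with CYP2B6 luciferase reporter stimulated by CITCO; nearly all actives have a fitted effect of over 40% in size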
# Nuclear receptor subfamily 1 group I member 3 (Homo sapiens), sequence (Q14994 whole entry, looked up): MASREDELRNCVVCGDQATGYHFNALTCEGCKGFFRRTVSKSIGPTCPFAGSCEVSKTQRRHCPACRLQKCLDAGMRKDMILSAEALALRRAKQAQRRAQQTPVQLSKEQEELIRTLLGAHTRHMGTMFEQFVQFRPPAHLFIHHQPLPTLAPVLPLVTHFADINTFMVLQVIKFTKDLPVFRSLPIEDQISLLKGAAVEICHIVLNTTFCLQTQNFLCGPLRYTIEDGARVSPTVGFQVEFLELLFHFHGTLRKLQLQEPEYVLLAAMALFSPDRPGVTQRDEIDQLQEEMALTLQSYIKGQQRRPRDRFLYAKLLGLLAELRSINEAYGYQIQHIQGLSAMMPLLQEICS
# Outline: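 Read-out: ONE-Glo luciferase luminescence after 30 min at room temperature. HepG2-CYP2B6-hCAR double-stable cells, compounds in 15-point titration plus 50 nM CITCO final, 24 h at 37 C/5% CO2.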
# [14] = target: Nuclear receptor subfamily 1 group I member 3 (Homo sapiens) (UniProt Q14994); experiment: qHTS assay to identify small molecule agonists of the constitutive androstane receptor (CAR) signaling pathway (AID 1224839); also: nearly all actives have a fitted effect of over 15% in size; also: potency is read from the fitted curve at half-maximal effect;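 as to activation: HepG2 cells stably carrying human CAR and a CYP2B6 luciferase reporter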
# Outline: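 Compounds tested at 15 concentrations on HepG2 cells stably harbouring hCAR and CYP2B6-2.2kb reporter constructs, co-treated with PK11195 (0.75 uM final), 24 h at 37 C; luminescent reporter signal quantified.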
# [15] = qHTS assay to identify small molecule antagonists of the estrogen related receptor signaling pathway with the pleiotropic PPARgamma coactivator (PGC) from Tox21 10K library (AID 1224841; call rule not given here; also: actives are mostly falling curves and most rising ones were filed inactive; nearly all actives have a fitted effect of over 50% in size)
# Outline: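 Luminescence read-out (One-Glo luciferase reagent, 30 min at room temperature) from PGC/ERR cells exposed to DMSO-dissolved test compounds for 18 h at 37 C; cells, 2,000 per well, had been preincubated 6 h before compound transfer.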
# [16] = qHTS assay to identify small molecule agonists of the estrogen related receptor signaling pathway with the pleiotropic PPARgamma coactivator (PGC) from Tox21 10K library (AID 1224842); also: nearly all actives have a fitted effect of over 15% in size
# Outline: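 Luminescence from One-Glo (30 min, room temperature) measured after PGC/ERR cells had 18 h at 37 C with pinned compound (23 nL in DMSO). Cells had been seeded at 2,000 per well and pre-incubated 6 h.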
# [17] = qHTS assay to identify small molecule antagonists of the estrogen related receptor (ERR) signaling pathway from Tox21 library (AID 1224848); also: nearly all actives have a fitted effect of over 50% in size
# Outline: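 Luciferase luminescence (ONE-Glo, 30 min room temperature) was the read-out. Cells of the NTP-supplied ERR line, 2,000 per well, were given 6 h at 37 C before compound addition in DMSO and 18 h exposure at 37 C.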
# [18] = qHTS assay to identify small molecule agonists of the estrogen related receptor (ERR) signaling pathway from Tox21 library (AID 1224849; calls by dose curve; also: nearly all actives have a fitted effect of over 15% in size); conditions: ERR reporter cell line, ONE-Glo luciferase, 18 h; at 92.4 µM (top of the series) unless noted
# Outline: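 Luminescence readout (ONE-Glo, 30 min RT) after 18 h compound exposure at 37 C of NTP-supplied ERR reporter cells; cells were plated 6 h before compound addition by pin tool.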
# [19] = qHTS assay to identify small molecule agonists of H2AX (AID 1224845; active = well fitted activation curve with a large enough effect in the signal ratio in the repeat runs, not every such curve was filed as active; the % refers to the signal ratio)
# Outline: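 Phospho-H2AX Ser139 measured by HTRF (ex 320 nm; em 665 and 620 nm) after 24 hr antibody incubation. Compounds, 15 concentrations, 0.76% DMSO, were applied to CHO-K1 cells for 3hr at 37C before lysis.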
# [20] = qHTS assay to identify small molecule agonists of the retinoic acid receptor (RAR) signaling pathway (AID 1159553)
# Outline: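 RARE-luc C3RL4 cells; overnight attachment 37 C/5% CO2; compound (DMSO) 6 hr; luciferase reagent, 30 min RT; luminescence read-out.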
SMILES,Potency [1],outcome [2],outcome [3],outcome [4],Potency [5],outcome [6],outcome [7],outcome [8],Potency [9],outcome [10],outcome [11],outcome [12],outcome [13],Potency [14],Potency [15],Potency [16],outcome [17],"activity change, positive = activation [18]",outcome [19],Potency [20]
CC(=O)c1ccc(O)c(C(N)=O)c1,inactive,inactive,inactive,inactive,inactive,inactive,inactive,inactive,inactive,inactive,inactive,inactive,–,–,–,–,–,–,–,–
CC/C=C/CCCCCCCCCCOC(C)=O,inactive,inactive,inactive,inactive,inactive,inactive,inactive,inactive,inactive,inactive,inactive,–,inactive,inactive,inactive,inactive,inactive,0.111%,–,–
CC(C)=CCC/C(C)=C\C#N,inactive,inactive,inactive,inactive,inactive,inactive,inactive,inactive,inactive,inactive,–,inactive,inactive,inactive,–,–,–,–,inactive,–
CC(=O)Nc1ccc(S(=O)(=O)Nc2cc(C)on2)cc1,inactive,inactive,inactive,inactive,inactive,inactive,–,inactive,inactive,inactive,inactive,inactive,–,–,–,–,–,–,inactive,inactive
C/C=C/C(=O)CCCC,inactive,inactive,inactive,inactive,inactive,inactive,inactive,inactive,inactive,inactive,inactive,inactive,inactive,inactive,–,–,–,–,–,–
O=c1c(O)c(O)c1=O,inactive,inactive,inactive,inactive,inactive,inactive,inactive,–,27.3 µM (active),inactive,inactive,inactive,inactive,inactive,–,–,–,–,inactive,–
NS(=O)(=O)c1cc2c(cc1C(F)(F)F)NCNS2(=O)=O,inactive,inactive,inactive,inactive,inactive,inactive,inactive,inactive,inactive,inactive,–,–,–,–,–,–,–,–,inactive,–
CCCCNCC,inactive,inactive,inactive,inactive,inactive,inactive,inactive,inactive,inactive,inactive,inactive,–,inactive,inactive,–,–,–,–,inactive,–
N#CC1(N)CCCCC1,inactive,inactive,inactive,inactive,inactive,inactive,inactive,inactive,inactive,inactive,inactive,inactive,inactive,inactive,–,–,–,–,inactive,–
C[Si](C)(C)O[Si](O)(O)O,inactive,inactive,inactive,inactive,inactive,inactive,–,inactive,–,inactive,inactive,inactive,–,–,inactive,inactive,inactive,4.29%,inactive,inactive
CC(=O)OC/C=C(/C)CCC=C(C)C,inactive,inactive,inactive,inactive,inactive,inactive,–,inactive,inactive,inactive,inactive,inactive,inactive,inactive,–,–,–,–,–,–
CN(C)c1ccncc1,inactive,inactive,inactive,inactive,inactive,inactive,–,–,inactive,inactive,inactive,inactive,inactive,inactive,–,–,inactive,-2.4%,inactive,inactive
CC(C)OC(=O)C(C(=O)OC(C)C)=C1SC=CS1,inactive,inactive,inactive,inactive,inactive,inactive,inactive,inactive,inactive,inactive,inactive,–,inactive,13.3 µM (active),inactive,inactive,–,-19.5% [at 42.5 µM],inactive,–
CC(C)(C)OC=O,inactive,inactive,inactive,inactive,inactive,inactive,inactive,inactive,inactive,inactive,inactive,inactive,–,–,–,–,–,–,inactive,–
CN1C(CCl)Nc2cc(Cl)c(S(N)(=O)=O)cc2S1(=O)=O (centres undefined),inactive,inactive,inactive,inactive,inactive,inactive,inactive,inactive,–,inactive,inactive,inactive,inactive,inactive,inactive,–,inactive,0.151% [at 42.5 µM],inactive,–
CCC(C)(C)C,inactive,inactive,inactive,inactive,inactive,inactive,–,inactive,inactive,inactive,inactive,–,–,–,inactive,inactive,inactive,-3.65%,–,inactive
C/C(Cl)=C/CCl,inactive,inactive,inactive,inactive,inactive,inactive,inactive,–,inactive,inactive,–,–,inactive,inactive,–,–,–,–,–,–
CSC(=O)c1cccc2nnsc12,inactive,inactive,inactive,inactive,inactive,inactive,inactive,inactive,inactive,inactive,inactive,inactive,inactive,inactive,–,–,–,–,inactive,–
CCN(CC)CC,inactive,inactive,inactive,inactive,inactive,inactive,inactive,inactive,inactive,inactive,inactive,inactive,inactive,inactive,–,–,–,–,–,–
OCCC(F)(F)C(F)(F)C(F)(F)C(F)(F)C(F)(F)C(F)(F)F,inactive,inactive,inactive,inactive,inactive,inactive,inactive,–,inactive,inactive,–,inactive,inactive,inactive,–,–,–,–,inactive,–
CCOC(=O)COc1ccc2c(C)c(CCN(CC)CC)c(=O)oc2c1Cl,inactive,inactive,–,inactive,inactive,inactive,inactive,inactive,–,inactive,inactive,inactive,inactive,inactive,–,–,–,–,inactive,inactive
COc1ccccc1N1CCN(CC(O)COc2cc(OC)c(OC)c(OC)c2)CC1 (centres undefined),inactive,inactive,–,inactive,inactive,inactive,inactive,inactive,inactive,inactive,inactive,inactive,–,inactive,–,–,–,–,inactive,inactive
O=C1CC2(CCCC2)CC(=O)N1CCNCC1COc2ccccc2O1 (centres undefined),inactive,inactive,–,inactive,inactive,inactive,–,inactive,inactive,inactive,inactive,inactive,–,–,–,–,–,–,inactive,inactive
c1coc(Cn2cccc2)c1,inactive,inactive,–,inactive,inactive,inactive,inactive,inactive,inactive,inactive,inactive,inactive,inactive,inactive,–,–,–,–,inactive,–
CCCCN1C(=O)c2ccccc2C1=O,inactive,inactive,–,inactive,inactive,inactive,inactive,inactive,inactive,inactive,inactive,–,inactive,inactive,inactive,inactive,inactive,6.09%,inactive,inactive
Cc1ccc2cccnc2c1,inactive,inactive,–,inactive,inactive,inactive,inactive,inactive,–,inactive,inactive,inactive,inactive,inactive,–,–,–,–,–,inactive
